Source: the supplement of paper PMC11732987, “Enantioselective OTUD7B fragment discovery through chemoproteomics screening and high-throughput optimisation” (Communications Chemistry, 2025)

Legend:
Experiment in all cases: log2 ratio of Biotin-Ahx-Ub-VS probe labelling (fragment/DMSO); higher = less target engagement (more negative = stronger competition), active = hit call of the paper (q ≤ 0.05, log2 ratio ≤ -1)
Conditions in all cases: compound concentration: 200 uM; treatment time: 3 h
OTUD6B = target: T1, OTUD6B (UniProt Q8N6M0)
T1 sequence (whole entry): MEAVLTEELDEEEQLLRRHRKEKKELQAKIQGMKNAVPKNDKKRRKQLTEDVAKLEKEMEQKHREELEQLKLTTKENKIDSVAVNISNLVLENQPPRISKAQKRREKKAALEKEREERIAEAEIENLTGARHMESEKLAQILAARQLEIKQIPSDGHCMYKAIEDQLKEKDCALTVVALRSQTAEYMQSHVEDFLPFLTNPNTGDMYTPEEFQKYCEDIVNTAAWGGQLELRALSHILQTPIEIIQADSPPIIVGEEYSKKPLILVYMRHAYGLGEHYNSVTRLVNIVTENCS
Summary of the method: (§1)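 Average log2 ratios of fragment over vehicle were obtained by unpaired t-test from global-median-normalised Spectronaut label-free quantities. Proteins with ≥2 unique peptides were included. HEK293T lysate (495 µg per sample) was treated in triplicate with fragment at 200 µM or vehicle for 3 h, then with Biotin-Ahx-Ub-VS at 0.5 µM final for 1 h, and labelled DUBs were NeutrAvidin-enriched and run by diaPASEF LC-MS/MS.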

OTUD7B = target: T2, OTUD7B (UniProt Q6GQQ9)
T2 sequence (whole entry): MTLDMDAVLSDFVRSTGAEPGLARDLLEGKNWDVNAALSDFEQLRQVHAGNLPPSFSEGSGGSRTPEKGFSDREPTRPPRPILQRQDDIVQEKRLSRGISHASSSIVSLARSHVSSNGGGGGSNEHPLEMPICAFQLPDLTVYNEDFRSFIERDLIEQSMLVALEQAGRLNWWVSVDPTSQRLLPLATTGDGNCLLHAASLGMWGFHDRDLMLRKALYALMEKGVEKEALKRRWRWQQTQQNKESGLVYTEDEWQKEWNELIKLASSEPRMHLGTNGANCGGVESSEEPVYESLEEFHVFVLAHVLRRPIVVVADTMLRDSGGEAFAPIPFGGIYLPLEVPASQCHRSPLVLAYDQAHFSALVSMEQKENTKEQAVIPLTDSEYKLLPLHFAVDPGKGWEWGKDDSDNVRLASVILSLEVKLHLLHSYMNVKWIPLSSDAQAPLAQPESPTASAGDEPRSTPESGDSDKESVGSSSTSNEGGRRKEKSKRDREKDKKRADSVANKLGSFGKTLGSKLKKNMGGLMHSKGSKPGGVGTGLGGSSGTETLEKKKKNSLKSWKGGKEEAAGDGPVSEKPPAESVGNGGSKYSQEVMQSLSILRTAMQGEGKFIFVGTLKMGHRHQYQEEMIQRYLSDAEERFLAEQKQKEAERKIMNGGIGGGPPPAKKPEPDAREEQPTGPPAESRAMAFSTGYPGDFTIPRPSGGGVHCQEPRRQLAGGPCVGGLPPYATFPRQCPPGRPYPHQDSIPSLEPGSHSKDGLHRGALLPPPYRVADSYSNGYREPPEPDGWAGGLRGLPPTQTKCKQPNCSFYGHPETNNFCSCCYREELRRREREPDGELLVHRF
Summary of the method: as §1

PRPF8 = PRPF8 (UniProt Q6P2Q9)
Summary of the method: as §1

PSMD7 = target: T3, PSMD7 (UniProt P51665)
T3 sequence (whole entry): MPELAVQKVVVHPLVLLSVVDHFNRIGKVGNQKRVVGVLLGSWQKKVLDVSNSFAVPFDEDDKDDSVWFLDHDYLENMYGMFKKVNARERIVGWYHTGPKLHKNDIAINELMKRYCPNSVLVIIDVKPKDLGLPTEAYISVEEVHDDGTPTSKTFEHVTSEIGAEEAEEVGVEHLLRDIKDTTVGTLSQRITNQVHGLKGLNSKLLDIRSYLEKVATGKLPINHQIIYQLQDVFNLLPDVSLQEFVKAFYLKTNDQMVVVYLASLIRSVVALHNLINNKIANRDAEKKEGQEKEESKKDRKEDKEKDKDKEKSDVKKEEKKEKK
Summary of the method: as §1

UCHL1 = UCHL1 (UniProt P09936)
Summary of the method: as §1

UCHL3 = target: T4, UCHL3 (UniProt P15374)
T4 sequence (whole entry): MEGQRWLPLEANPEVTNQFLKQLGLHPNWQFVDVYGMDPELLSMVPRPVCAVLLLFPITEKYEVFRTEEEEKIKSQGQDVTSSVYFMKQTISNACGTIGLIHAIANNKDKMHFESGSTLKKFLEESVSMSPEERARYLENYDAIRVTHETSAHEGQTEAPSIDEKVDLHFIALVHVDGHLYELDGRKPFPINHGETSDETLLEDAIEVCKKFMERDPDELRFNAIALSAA
Summary of the method: as §1

UCHL5 = target: T5, UCHL5 (UniProt Q9Y5K5)
T5 sequence (whole entry): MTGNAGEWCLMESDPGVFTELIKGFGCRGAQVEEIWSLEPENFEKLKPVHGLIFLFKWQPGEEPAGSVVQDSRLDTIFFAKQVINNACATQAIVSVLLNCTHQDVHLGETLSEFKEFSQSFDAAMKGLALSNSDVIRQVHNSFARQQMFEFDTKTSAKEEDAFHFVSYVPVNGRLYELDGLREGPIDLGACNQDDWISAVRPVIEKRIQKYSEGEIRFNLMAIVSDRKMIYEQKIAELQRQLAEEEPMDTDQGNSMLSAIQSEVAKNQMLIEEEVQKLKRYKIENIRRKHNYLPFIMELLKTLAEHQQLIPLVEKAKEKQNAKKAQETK
Summary of the method: as §1

USP10 = USP10 (UniProt Q14694)
Summary of the method: as §1

USP15 = target: T6, USP15 (UniProt Q9Y4E8)
T6 sequence (whole entry): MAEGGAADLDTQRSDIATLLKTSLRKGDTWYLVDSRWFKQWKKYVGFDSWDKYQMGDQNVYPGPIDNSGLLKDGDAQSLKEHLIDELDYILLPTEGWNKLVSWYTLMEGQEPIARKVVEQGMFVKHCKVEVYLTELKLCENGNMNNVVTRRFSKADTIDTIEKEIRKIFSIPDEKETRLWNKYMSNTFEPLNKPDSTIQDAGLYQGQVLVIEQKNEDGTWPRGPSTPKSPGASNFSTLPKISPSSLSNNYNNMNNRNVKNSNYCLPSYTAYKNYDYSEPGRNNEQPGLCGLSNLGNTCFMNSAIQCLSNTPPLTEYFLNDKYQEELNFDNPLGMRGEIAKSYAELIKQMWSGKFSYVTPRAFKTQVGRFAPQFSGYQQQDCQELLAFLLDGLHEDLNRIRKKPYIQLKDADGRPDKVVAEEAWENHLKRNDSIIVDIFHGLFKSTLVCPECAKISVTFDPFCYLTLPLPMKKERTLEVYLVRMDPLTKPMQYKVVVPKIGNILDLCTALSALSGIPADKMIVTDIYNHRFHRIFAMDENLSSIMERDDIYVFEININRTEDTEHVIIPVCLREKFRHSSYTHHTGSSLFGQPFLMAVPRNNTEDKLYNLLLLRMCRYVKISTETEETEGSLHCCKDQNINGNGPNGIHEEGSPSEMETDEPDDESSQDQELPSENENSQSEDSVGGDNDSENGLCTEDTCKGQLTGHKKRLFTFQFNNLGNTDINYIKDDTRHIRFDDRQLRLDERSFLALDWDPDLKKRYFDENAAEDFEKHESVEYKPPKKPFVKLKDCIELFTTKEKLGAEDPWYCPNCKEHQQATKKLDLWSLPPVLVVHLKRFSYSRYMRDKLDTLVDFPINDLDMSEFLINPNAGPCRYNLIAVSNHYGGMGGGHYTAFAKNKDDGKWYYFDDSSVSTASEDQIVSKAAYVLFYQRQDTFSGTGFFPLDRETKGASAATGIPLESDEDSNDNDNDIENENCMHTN
Summary of the method: as §1

USP16 = USP16 (UniProt Q9Y5T5)
Summary of the method: as §1

Measured: log2 ratio of Biotin-Ahx-Ub-VS probe labelling

Sequence of USP10 (Q14694 whole entry): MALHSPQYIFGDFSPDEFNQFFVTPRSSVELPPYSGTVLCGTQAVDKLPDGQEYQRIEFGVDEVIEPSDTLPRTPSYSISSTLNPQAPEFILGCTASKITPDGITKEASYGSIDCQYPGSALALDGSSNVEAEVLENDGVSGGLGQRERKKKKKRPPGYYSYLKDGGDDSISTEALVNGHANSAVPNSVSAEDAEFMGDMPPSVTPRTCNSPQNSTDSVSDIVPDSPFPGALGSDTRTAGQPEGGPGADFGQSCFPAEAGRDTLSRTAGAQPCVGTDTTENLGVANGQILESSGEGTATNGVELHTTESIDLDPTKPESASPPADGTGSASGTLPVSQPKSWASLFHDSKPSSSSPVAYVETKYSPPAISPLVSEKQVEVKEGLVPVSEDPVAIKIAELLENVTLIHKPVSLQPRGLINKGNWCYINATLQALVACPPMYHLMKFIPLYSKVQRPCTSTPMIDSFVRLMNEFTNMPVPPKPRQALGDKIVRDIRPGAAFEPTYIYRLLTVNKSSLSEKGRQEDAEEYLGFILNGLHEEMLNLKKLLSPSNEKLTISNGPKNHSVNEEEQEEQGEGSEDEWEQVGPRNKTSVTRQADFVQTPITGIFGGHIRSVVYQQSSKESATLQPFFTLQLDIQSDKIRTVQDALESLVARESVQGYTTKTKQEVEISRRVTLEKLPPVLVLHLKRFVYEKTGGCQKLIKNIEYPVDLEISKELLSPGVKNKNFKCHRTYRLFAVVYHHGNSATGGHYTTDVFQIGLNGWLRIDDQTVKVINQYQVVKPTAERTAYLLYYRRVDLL
Sequence of USP16 (Q9Y5T5 whole entry, looked up): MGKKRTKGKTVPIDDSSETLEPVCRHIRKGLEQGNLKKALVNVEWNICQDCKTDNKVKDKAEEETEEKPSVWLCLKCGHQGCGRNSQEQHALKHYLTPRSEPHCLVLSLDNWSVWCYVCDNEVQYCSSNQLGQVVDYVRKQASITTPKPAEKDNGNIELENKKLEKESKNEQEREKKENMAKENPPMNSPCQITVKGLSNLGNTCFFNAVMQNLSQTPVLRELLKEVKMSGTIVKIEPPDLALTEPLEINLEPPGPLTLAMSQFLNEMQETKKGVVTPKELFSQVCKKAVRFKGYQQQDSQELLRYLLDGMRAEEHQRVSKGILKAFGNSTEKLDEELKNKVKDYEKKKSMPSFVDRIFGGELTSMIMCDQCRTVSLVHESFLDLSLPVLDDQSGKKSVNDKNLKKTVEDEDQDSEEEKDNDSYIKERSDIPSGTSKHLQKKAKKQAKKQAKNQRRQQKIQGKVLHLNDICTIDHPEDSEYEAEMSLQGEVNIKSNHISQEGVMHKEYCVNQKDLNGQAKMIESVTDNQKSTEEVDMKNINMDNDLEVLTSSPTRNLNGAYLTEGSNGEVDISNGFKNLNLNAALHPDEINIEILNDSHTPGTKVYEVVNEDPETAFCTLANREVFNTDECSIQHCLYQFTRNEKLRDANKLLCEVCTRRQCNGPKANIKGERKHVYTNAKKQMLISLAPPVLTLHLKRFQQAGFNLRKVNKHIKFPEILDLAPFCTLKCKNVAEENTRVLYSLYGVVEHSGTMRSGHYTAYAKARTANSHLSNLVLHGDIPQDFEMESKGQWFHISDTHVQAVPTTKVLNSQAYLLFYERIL
Sequence of UCHL1 (P09936 whole entry, looked up): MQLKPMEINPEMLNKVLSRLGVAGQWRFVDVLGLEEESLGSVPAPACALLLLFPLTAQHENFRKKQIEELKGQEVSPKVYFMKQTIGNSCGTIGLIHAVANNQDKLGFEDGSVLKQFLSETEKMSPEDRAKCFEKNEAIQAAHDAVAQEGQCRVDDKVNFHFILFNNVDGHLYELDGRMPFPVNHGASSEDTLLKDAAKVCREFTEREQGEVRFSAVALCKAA

Cl.O=C(CCl)NCCc1ncc(F)cc1F
active: UCHL1 -1.7
inactive: OTUD6B -0.346 | OTUD7B -0.663 | PRPF8 -0.0362 | PSMD7 -0.45 | UCHL3 0.191 | UCHL5 -0.376 | USP10 -0.075 | USP15 -0.3 | USP16 -0.0122
